This is part of a sample that, as a whole, favours compounds with a hit. Of some 83,000 tested, about 20% had one in any assay.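 Values shown are percent growth following 48 h exposure of cells in 96-well plates to a single concentration of compound; below 10 was considered active.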 Unmarked numbers belong to inactive results. Active and inactive are the calls of the source.
The compounds below were run on HL-60(TB) leukemia (assay: NCI-60 one-dose screen, 48 h (100 = growth as untreated, 0 = no growth, -100 = all killed)). Conditions: 10 µM unless noted.

How did the growth turn out when CCOc1ccc(-n2nc(C(=O)NCc3ccccc3OC)nc2-c2cc(OC)c(OC)c(OC)c2)cc1 was run?
The growth was 19.1%.

With O=c1[nH]c2ccccc2n2cc3cccnc3c12 as the compound, how does the growth read?
Its growth is 87.5%.

With CCNCCNc1cc(-c2ccc(C(F)(F)F)cc2)c(C#N)c2nc3ccccc3n12 as the compound, how does the growth read?
The growth was -65.9% (active).

O=c1[nH]c(CN2CCN(c3ccccc3)CC2)nc2c(Br)cc(Br)cc12 was tested. Which growth did it give?
Its growth is 99.2%.

For Cn1ccnc1CN1CCSC(C(=O)Nc2ccccc2)C1 (stereo not given), which growth is on record?
The growth was 88.6%.

Which growth does the source give for COc1cc(OC)cc(N2C(=O)N(Cc3ccc(C(C)(C)C)cc3)c3ccccc3S2(=O)=O)c1 here?
Its growth is 67.9%.

How did the growth turn out when CCOC(=O)c1[nH]c(-c2ccc(Cl)cc2)cc1-c1cccnc1 was run?
The growth was -20.7% (active).

How did the growth turn out when CC(=O)C1=C(C)NC(SCc2nnc(-c3ccc(C)cc3)o2)=NC1c1ccc(F)cc1 (stereo not given) was run?
The growth was 80.8%.

With CC(=O)Oc1ccccc1C(=O)N=C1[Se]CCCN1C(=O)c1ccccc1OC(C)=O as the compound, how does the growth read?
Its growth is 12.7%.

How did the growth turn out when O=NN(CC(=O)NNc1ccccc1)CC(=O)NNc1ccccc1 was run?
The growth was 31.6%.

How did the growth turn out when CC(C)=NNc1ncnc2c1ncn2C1OC(CO)C(O)C1O (stereo not given) was run?
The growth was 6.58% (active).

COc1ccc(C(=O)CSc2nnc(-c3cc(-c4ccccc4)nc4ccccc34)o2)cc1 was tested. Which growth did it give?
Its growth is 111%.

COc1ccc(S(=O)(=O)n2cc(C(=O)C(=O)Nc3ccncc3)c3ccccc32)cc1F was tested. Which growth did it give?
Its growth is -46.4% (active).

How did the growth turn out when COc1ccc(Nc2nc(N)nc3c(=O)[nH]ccc23)cc1 was run?
Its growth is 96.1%.

How did the growth turn out when CC(=O)c1sc(-c2ccccc2)cc1N was run?
Its growth is 83.6%.

With O=C(NC1CCN(Cc2ccccc2)CC1)c1cc(-c2ccncc2)nc2ccc(Cl)cc12 as the compound, how does the growth read?
Its growth is 15.2%.

For COc1cc2c(cc1OC)C(=O)/C(=C/c1cccc(OCC(=O)c3ccccc3)c1)C2, which growth is on record?
Its growth is 89.8%.

For Cn1cc(-c2nonc2-c2cn(C)c3ccc(F)cc23)c2ccccc21, which growth is on record?
Its growth is -24.3% (active).

Which growth does the source give for COc1ccc(OCC(=O)Nc2ccc(-c3nc4ccccc4s3)cc2C)cc1 here?
Its growth is 48.2%.

Which growth does the source give for COc1ccc(N=Nc2nccs2)c(O)c1 here?
Its growth is -32.2% (active).

Which growth does the source give for c1ccc2c(c1)CN(CCCN1CCOCC1)C2 here?
Its growth is 105%.

How did the growth turn out when CC(=O)c1c(/C=C/c2ccc(C)cc2)c2ccccc2[nH]c1=O was run?
Its growth is 99.3%.

For CCCCNCC(O)c1cc(-c2ccc(C(F)(F)F)cc2)nc(-c2ccc(C(F)(F)F)cc2)c1 (stereo not given), which growth is on record?
The growth was -49.2% (active).

How did the growth turn out when CCN1CCN(c2nc(C)cc(N(CCCNc3ccnc4cc(Cl)ccc34)Cc3ccco3)n2)CC1 was run?
Its growth is 37.5%.

Which growth does the source give for COc1ccc2nc3cc(Cl)ccc3c(N3CCN(c4nccc(Nc5ccccc5)n4)CC3)c2c1 here?
The growth was 73.8%.

With c1ccc(-c2[nH]c3ccccc3c2-c2ccccc2)cc1 as the compound, how does the growth read?
Its growth is 78.7%.

C[C@H]1[C@H](C)CC[C@]2(C(=O)O)CC[C@]3(C)C(=CC[C@@H]4[C@@]5(C)C/C(=C/c6ccco6)C(=O)C(C)(C)[C@@H]5CC[C@]43C)[C@H]12 was tested. Which growth did it give?
The growth was -3.02% [100 µM] (active).

Which growth does the source give for COc1cc2c(cc1-c1c(C)noc1C)ncc1nc(C3CCC(F)(F)CC3)n([C@H](C)COC(F)F)c12 here?
Its growth is 23.5%.

For C=CC(C)(C)n1cc(C2=C(O)C(=O)C(c3cn(C(C)(C)C=C)c4ccccc34)=C(O)C2=O)c2ccccc21, which growth is on record?
Its growth is 69.4%.

How did the growth turn out when CC(C)n1nc(C#Cc2cccc3cc(-c4cccc(C(F)(F)F)c4)ncc23)c2c(N)ncnc21 was run?
The growth was 57.1%.

How did the growth turn out when CNc1cccc2c1C(=O)c1cccc(N)c1C2=O was run?
The growth was 34.4%.

With C=C1C(=O)O[C@H]2[C@H]1CC/C(CNC(=O)c1cccc3ccccc13)=C\CC[C@@]1(C)O[C@@H]21 as the compound, how does the growth read?
Its growth is -23.9% (active).

For NC(=O)c1ncn([C@@H]2O[C@H](CO)[C@@H](O)[C@H]2O)n1, which growth is on record?
Its growth is 109%.

CCOC(=O)NNc1nncc2ccccc12 was tested. Which growth did it give?
The growth was 103%.

Which growth does the source give for CCN(CC)CCCCCNc1cc(OC(=O)c2ccc(Cl)cc2)cc2cccnc12 here?
Its growth is 6.96% (active).

Which growth does the source give for COc1ccc(C2=CC(c3cc(OC)c(OC)c(OC)c3)n3ncnc3N2)cc1 (stereo not given) here?
Its growth is -29.9% (active).

CC(=O)NCC1c2c(n(C)c3c(Cl)c(Cl)ccc23)C(=O)NC1(C)C (stereo not given) was tested. Which growth did it give?
Its growth is 84%.

COc1ccc(C(=O)/C=C/c2ccccc2)cc1S(N)(=O)=O was tested. Which growth did it give?
Its growth is 64.2%.

For Nc1c(-c2nc3ccccc3c(=O)[nH]2)nnn1-c1ccc(Cl)cc1, which growth is on record?
The growth was 94%.

CCCCCCCN(CCCCCCC)C(=N)c1ccnc2ccccc12 was tested. Which growth did it give?
Its growth is -64.4% (active).
